Test results: PubChem BioAssay (Tox21)
Records with an inconclusive call do not appear. Where a call stands in place of a potency, no number is given. Active and inactive are the calls of the source. Unless noted, calls come from the whole dose curve.

Key:
[1] = Nuclear factor erythroid 2-related factor 2/antioxidant responsive element (Nrf2/ARE) small molecule agonists: qHTS cell viability counter screen in human keratinocytes (AID 1919968; active = well fitted curve in the direction sought with a large enough effect in the repeat runs; an effect the other way counts as inactive or inconclusive; note: nearly all actives have a fitted effect of over 55% in size)
Procedure, shortened: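 Viability counter-screen: KeratinoSens reporter cells, DMSO-delivered compounds, 23 h at 37 C, CellTiter-Fluor fluorescence.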

[2] = Nuclear factor erythroid 2-related factor 2/antioxidant responsive element (Nrf2/ARE) small molecule agonists: luciferase reporter gene qHTS assay in human keratinocytes (AID 1919969); note: nearly all actives have a fitted effect of over 35% in size; note: potency is the fitted concentration of half-maximal effect
[3] = biological target: Gonadotropin-releasing hormone receptor (Homo sapiens) (UniProt P30968); test: Human gonadotropin-releasing hormone receptor (GnRHR) small molecule agonists, calcium flux assay in GnRHR-HEK293 cells (AID 1920063); note: nearly all actives have a fitted effect of over 35% in size
Procedure, shortened: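 Tox21-format agonist screen using human GnRHR-expressing HEK293 cells and a fluorescent calcium dye; kinetic 3-min fluorescence reading after compound addition, 15-point concentration series run in triplicate.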

[4] = biological target: KiSS-1 receptor (Homo sapiens) (UniProt Q969F8); test: Human kisspeptin (KISS1R) small molecule agonists, calcium flux assay in KISS1R-HEK293 cells (AID 1920064; active = well fitted curve in the direction sought with a large enough effect in the repeat runs; an effect the other way counts as inactive or inconclusive)
Procedure, shortened: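 Intracellular calcium mobilization in KISS1R-HEK293 cells was recorded by fluorescence (Ex/Em 480/540) for 3 min following compound addition to cells pre-loaded 1 h with calcium dye.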

[5] = G protein-coupled receptor (GPCR) small molecule agonists, calcium flux assay: HEK293 wild type cell line counter screen (AID 1920065)
Procedure, shortened: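 In this agonist-mode screen, ATP is the positive control and DMSO the vehicle. Cells grow 18 h before a 1 h dye incubation at 37 C; signal is taken at Ex/Em 480/540 over 3 min.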

[6] = p53 small molecule agonists, cell-based qHTS assay with human liver microsomes: qHTS cell viability counter screen (AID 1963579); note: nearly all actives have a fitted effect of over 45% in size
Procedure, shortened: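 In this multiplexed counter screen, the reporter plates were subsequently treated with CellTiter-Glo so that cell viability, reflected by luminescence, could be recorded for p53RE-bla cells dosed 16 h with compounds under microsomal activation (HLM and NADPH).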

[7] = p53 small molecule agonists, cell-based qHTS assay with rat liver microsomes: qHTS cell viability counter screen (AID 1963580); note: nearly all actives have a fitted effect of over 45% in size
Procedure, shortened: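 p53RE-bla HCT-116 cells were exposed 16 h at 37 C to compounds with rat liver microsomes (0.5 mg/mL) and NADPH (0.5 mg/mL). Viability was measured in the same wells as ATP content by CellTiter-Glo luminescence.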

[8] = p53 small molecule agonists, cell-based qHTS assay: qHTS cell viability counter screen (AID 1963581); note: nearly all actives have a fitted effect of over 45% in size
Procedure, shortened: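 Compounds are pinned onto HCT-116 p53RE-bla cells and left 16 h at 37 C. Following the reporter FRET read, ATP is quantified by CellTiter-Glo luminescence after 30 min at room temperature.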

[9] = biological target: 5-hydroxytryptamine receptor 2A (Homo sapiens) (UniProt P28223); test: 5-hydroxytryptamine receptor 2A (HTR2A) small molecule antagonists, cell-based qHTS assay (AID 1963586); note: nearly all actives have a fitted effect of over 45% in size
Procedure, shortened: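 Antagonist-mode intracellular calcium assay: DOI (4 nM) added after 5 min compound pre-incubation at room temperature to dye-loaded HTR2A-CHO cells. Fluorescence followed for 3 min, sampled every second.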

[10] = biological target: Muscarinic acetylcholine receptor M1 (Homo sapiens) (UniProt P11229); test: Cholinergic receptor muscarinic 1 (CHRM1) small molecule antagonists, cell-based qHTS assay (AID 1963588); note: nearly all actives have a fitted effect of over 40% in size
Procedure, shortened: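 CHRM1-CHO calcium-flux assay, antagonist mode. Cells were seeded 18 h, dye-loaded 1 h at 37 C and given compound for 5 min at RT, then acetylcholine was added at 50nM. FDSS fluorescence was read 3 min; 15 concentrations, three runs.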

[11] = cAMP Responsive Elements (CRE) small molecule agonists, cell-based qHTS assay (AID 1963590)
Procedure, shortened: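 FRET-based beta-lactamase readout (LiveBLAzer B/G, 2 h RT) quantified CRE activation in HEK 293T CRE-bla cells after 3 h treatment with DMSO-dissolved compounds.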

[12] = cAMP Responsive Elements (CRE) small molecule antagonists, cell-based qHTS assay (AID 1963591; active = well fitted inhibition curve with a large enough effect in the signal ratio in the repeat runs, not every such curve was filed as active; the % refers to the signal ratio)
Procedure, shortened: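 qHTS in CRE-bla HEK 293T cells: compound in DMSO, then 0.25 uM NKH477 (final), 3 h at 37 °C/5% CO2; beta-lactamase FRET read-out after 2 h substrate incubation.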

[13] = biological target: Beta-2 adrenergic receptor (Homo sapiens) (UniProt P07550); test: Adrenergic beta2 receptor (ADRB2) small molecule antagonists, cell-based qHTS assay (AID 1963592); note: series mostly up to about 92 µM; nearly all actives have a fitted effect of over 50% in size
Procedure, shortened: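 Cells (CHO, stable ADRB2 overexpression) incubated 18-20hr at 37C; compounds added from DMSO; agonist mix (1nM isoproterenol, 100uM IBMX, 25uM Ro-20-1724) added; 0.5hr RT; d2-cAMP and anti-cAMP-cryptate added; 1hr RT; 665/615 nm read.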

[14] = biological target: D(2) dopamine receptor (Homo sapiens) (UniProt P14416); test: Dopamine D2 receptor (DRD2) small molecule agonists, cell-based qHTS assay (AID 1963594); note: nearly all actives have a fitted effect of over 35% in size
Procedure, shortened: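 HEK293 cells stably expressing human DRD2, pre-treated with PDE inhibitor Ro20-1724 (0.1 mM final) and compound 10 min at room temperature, then stimulated with NKH477 (200nM […]) for 30 min. cAMP read by HTRF (665/620 nm).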

[15] = biological target: D(2) dopamine receptor (Homo sapiens) (UniProt P14416); test: Dopamine D2 receptor (DRD2) small molecule antagonists, cell-based qHTS assay (AID 1963595; active = well fitted inhibition curve with a large enough effect in the signal ratio in the repeat runs, with a control signal flat; the % refers to the signal ratio)
Procedure, shortened: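 Antagonism was scored as restored cAMP in HEK293-DRD2 cells. These cells were stimulated with 200 nM NKH477 and 12 nM quinpirole for 30 min at room temperature, in the presence of 0.1 mM Ro20-1724.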

[16] = biological target: Muscarinic acetylcholine receptor M1 (Homo sapiens) (UniProt P11229); test: Cholinergic receptor muscarinic 1 (CHRM1) small molecule agonists, cell-based qHTS assay (AID 1963589); note: nearly all actives have a fitted effect of over 35% in size
Procedure, shortened: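 Stable CHRM1-CHO cells (human receptor) were incubated 18 h, dye-loaded for 1 h at 37 C and exposed to test compounds for agonist activity, with calcium-dependent fluorescence followed kinetically.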

[17] = biological target: Beta-2 adrenergic receptor (Homo sapiens) (UniProt P07550); test: Adrenergic beta2 receptor (ADRB2) small molecule agonists, cell-based qHTS assay (AID 1963593);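 note: CHO cells stably overexpressing human ADRB2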
Procedure, shortened: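 CHO cells stably over-expressing ADRB2 were plated overnight at 37C, then dosed with compounds plus a stimulation mix containing 100uM IBMX and 25uM Ro-20-1724 for 0.5hr at room temperature. cAMP was measured by HTRF competition, 1hr.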

[18] = biological target: 5-hydroxytryptamine receptor 2A (Homo sapiens) (UniProt P28223); test: 5-hydroxytryptamine receptor 2A (HTR2A) small molecule agonists, cell-based qHTS assay (AID 1963587); note: nearly all actives have a fitted effect of over 30% in size
Procedure, shortened: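 CHO cells stably expressing human HTR2A, plated 18 h, loaded with calcium dye 1 h at 37 C. Agonist mode: compounds added and intracellular calcium fluorescence recorded kinetically for 2 min at 1 sec intervals.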

Chain of D(2) dopamine receptor (Homo sapiens) (P14416 whole entry, looked up): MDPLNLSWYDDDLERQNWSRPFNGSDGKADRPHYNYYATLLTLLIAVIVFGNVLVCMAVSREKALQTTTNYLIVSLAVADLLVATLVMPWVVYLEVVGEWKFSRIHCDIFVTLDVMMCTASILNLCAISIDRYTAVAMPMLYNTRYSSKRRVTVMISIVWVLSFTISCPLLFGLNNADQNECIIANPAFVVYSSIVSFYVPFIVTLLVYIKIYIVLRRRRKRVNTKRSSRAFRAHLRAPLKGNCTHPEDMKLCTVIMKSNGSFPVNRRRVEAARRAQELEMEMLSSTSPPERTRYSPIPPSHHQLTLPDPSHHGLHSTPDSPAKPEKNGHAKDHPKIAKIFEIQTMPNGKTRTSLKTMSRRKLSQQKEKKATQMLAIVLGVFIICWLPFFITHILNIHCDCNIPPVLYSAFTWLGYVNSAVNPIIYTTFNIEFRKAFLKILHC
Chain of KiSS-1 receptor (Homo sapiens) (Q969F8 whole entry, looked up): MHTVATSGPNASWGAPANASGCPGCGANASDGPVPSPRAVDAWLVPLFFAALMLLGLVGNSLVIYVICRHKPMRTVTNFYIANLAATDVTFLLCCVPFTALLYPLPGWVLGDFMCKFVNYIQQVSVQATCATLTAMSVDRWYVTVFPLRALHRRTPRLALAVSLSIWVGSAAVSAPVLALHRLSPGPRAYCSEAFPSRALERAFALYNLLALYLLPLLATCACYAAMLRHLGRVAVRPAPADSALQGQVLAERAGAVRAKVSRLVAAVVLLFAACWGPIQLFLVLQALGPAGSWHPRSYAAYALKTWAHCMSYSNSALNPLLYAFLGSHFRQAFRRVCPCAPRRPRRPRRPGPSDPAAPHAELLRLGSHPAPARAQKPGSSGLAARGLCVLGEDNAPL
Chain of Beta-2 adrenergic receptor (Homo sapiens) (P07550 whole entry, looked up): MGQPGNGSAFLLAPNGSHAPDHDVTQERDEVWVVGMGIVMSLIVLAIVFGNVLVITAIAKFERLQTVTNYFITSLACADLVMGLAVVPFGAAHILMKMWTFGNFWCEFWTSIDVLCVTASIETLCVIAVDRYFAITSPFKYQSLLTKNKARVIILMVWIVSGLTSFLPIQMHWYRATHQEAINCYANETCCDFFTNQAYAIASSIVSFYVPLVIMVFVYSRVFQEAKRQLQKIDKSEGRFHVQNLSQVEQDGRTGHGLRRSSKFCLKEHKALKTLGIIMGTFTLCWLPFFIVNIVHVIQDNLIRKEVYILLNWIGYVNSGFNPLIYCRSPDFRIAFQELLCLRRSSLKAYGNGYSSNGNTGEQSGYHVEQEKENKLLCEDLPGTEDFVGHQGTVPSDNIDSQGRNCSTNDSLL
Chain of 5-hydroxytryptamine receptor 2A (Homo sapiens) (P28223 whole entry, looked up): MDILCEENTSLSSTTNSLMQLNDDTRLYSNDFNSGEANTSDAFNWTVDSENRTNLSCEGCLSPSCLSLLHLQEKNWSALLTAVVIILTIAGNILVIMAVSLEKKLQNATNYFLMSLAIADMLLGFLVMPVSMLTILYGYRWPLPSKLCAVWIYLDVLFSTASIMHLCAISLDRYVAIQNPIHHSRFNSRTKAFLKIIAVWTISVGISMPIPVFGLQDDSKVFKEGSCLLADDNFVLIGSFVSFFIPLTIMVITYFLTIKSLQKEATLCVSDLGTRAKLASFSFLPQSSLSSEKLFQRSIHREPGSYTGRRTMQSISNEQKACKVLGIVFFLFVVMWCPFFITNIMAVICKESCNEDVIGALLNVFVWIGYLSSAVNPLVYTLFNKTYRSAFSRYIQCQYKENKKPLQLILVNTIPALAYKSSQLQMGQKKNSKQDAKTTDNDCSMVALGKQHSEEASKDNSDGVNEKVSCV
Chain of Gonadotropin-releasing hormone receptor (Homo sapiens) (P30968 whole entry, looked up): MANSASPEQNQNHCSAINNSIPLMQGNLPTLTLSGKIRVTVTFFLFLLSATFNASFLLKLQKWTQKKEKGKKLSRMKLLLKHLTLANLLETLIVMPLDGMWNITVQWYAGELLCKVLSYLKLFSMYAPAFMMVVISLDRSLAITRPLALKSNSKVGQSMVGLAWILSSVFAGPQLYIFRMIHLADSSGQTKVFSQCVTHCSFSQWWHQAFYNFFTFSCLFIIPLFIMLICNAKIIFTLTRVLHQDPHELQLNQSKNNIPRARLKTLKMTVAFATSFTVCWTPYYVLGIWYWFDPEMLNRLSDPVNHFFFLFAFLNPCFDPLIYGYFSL
Chain of Muscarinic acetylcholine receptor M1 (Homo sapiens) (P11229 whole entry, looked up): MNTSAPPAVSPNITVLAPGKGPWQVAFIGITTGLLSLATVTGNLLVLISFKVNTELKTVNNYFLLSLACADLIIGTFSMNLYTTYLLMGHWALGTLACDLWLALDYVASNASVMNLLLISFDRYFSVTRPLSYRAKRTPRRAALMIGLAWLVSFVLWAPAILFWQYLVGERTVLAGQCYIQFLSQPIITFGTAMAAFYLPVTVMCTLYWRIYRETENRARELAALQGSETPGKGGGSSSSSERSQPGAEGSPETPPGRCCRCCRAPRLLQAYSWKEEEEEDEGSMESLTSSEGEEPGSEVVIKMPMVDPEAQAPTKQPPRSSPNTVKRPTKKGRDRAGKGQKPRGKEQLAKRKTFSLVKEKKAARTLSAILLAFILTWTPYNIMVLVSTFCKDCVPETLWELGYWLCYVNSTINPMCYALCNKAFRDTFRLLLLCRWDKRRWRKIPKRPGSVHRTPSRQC

| SMILES | Potency [1] | Potency [2] | Potency [3] | Potency [4] | Potency [5] | Potency [6] | Potency [7] | Potency [8] | Potency [9] | Potency [10] | Potency [11] | Potency [12] | Potency [13] | Potency [14] | Potency [15] | Potency [16] | Potency [17] | Potency [18] |
| --- | --- | --- | --- | --- | --- | --- | --- | --- | --- | --- | --- | --- | --- | --- | --- | --- | --- | --- |
| C=C[C@H]1CN2CC[C@H]1C[C@H]2[C@H](O)c1ccnc2ccc(OC)cc12 | inactive | inactive | inactive | inactive | inactive | inactive | inactive | inactive | inactive | inactive | inactive | inactive | inactive | inactive | inactive |  |  |  |
| CC(C)c1ccc(S(=O)(=O)O)cc1 | inactive | inactive | inactive | inactive | inactive | inactive | inactive | inactive | inactive | inactive | inactive | inactive | inactive | inactive | inactive | inactive | inactive |  |
| Cc1cc(O)cc(C)c1Cl | inactive | inactive | inactive | inactive | inactive | inactive | inactive | inactive |  |  | inactive | inactive | inactive | inactive | inactive |  |  |  |
| CN(C)/N=N/c1nc[nH]c1C(N)=O | inactive | inactive | inactive | inactive | inactive | inactive | inactive | inactive |  |  | inactive | inactive | inactive | inactive | inactive |  |  |  |
| CC1COc2ccccc2N1C(=O)C(Cl)Cl (centres undefined) | inactive | 21.6 µM (active) | inactive | inactive | inactive | inactive | inactive |  | inactive | inactive |  | inactive | inactive |  | inactive | inactive | inactive | inactive |
| O=C1CC2(CCCC2)CC(=O)N1CCCCN1CCN(c2ncccn2)CC1 | inactive | inactive | inactive | inactive | inactive | inactive | inactive | inactive |  |  | inactive | inactive | inactive |  |  |  | inactive |  |
| CC(=O)OCC(=O)[C@@]1(O)CC[C@H]2[C@@H]3CCC4=CC(=O)C=C[C@]4(C)[C@H]3[C@@H](O)C[C@@]21C | inactive | inactive | inactive | inactive | inactive | inactive | inactive | inactive | inactive |  | inactive | inactive | inactive | inactive | inactive |  | inactive |  |
| CCOC(=O)C(C)Oc1ccc(Oc2cnc3cc(Cl)ccc3n2)cc1 (centres undefined) | inactive | inactive | inactive | inactive | inactive | inactive | inactive | inactive | inactive |  |  |  | inactive | inactive | inactive | inactive |  | inactive |
